# Experimental data as given in PubChem BioAssay AID651699 (Sanford-Burnham Center for Chemical Genomics, 2012).
# About 2,100 (0.58%) of roughly 360,000 compounds were called active. The full list was thinned out, with actives kept by preference. A number with no mark means an inactive call. Rule as the data show it: active = inhibition above about 36%; inactive = the rest.
# Target: NEDD8-conjugating enzyme Ubc12 (Homo sapiens) + NEDD8-activating enzyme E1 regulatory subunit (Homo sapiens) (UniProt P61081+Q13564)
# Sequence (P61081 whole entry, looked up): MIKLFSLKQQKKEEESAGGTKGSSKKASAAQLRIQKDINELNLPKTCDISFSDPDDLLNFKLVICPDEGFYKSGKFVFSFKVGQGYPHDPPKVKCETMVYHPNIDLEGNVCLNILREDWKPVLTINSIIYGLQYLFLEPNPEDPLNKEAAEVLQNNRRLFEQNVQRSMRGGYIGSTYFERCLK
# Sequence (Q13564 whole entry, looked up): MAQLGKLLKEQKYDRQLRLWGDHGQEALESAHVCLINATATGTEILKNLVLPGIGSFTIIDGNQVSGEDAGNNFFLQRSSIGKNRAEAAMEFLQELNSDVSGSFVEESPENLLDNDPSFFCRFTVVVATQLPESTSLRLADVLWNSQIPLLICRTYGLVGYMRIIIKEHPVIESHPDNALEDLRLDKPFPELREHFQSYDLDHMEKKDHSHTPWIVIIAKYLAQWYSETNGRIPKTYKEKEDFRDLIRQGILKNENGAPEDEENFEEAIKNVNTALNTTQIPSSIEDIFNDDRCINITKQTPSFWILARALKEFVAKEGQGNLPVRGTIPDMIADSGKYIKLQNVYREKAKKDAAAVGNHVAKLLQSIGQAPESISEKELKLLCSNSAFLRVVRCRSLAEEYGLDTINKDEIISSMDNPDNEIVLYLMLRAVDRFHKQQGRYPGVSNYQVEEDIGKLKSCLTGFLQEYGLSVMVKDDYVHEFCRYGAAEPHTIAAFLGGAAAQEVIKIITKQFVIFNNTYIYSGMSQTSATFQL
# Assay: inhibitors of cullin neddylation, primary screen, biochemical, TR-FRET, uHTS, NAE and Ubc12 (AID 651699)
# Settings: at 25 µM, active compounds read high
row,SMILES,inhibition
1,COc1cccc(OC)c1C(=O)NC(=S)N1C[C@H]2C[C@H](C1)c1cccc(=O)n1C2,-2.07%
2,COc1ccc(C(=O)C2CCCN(Cc3ccc(C)s3)C2)cc1OC (stereo not given),0.31%
3,COc1ccc2c(c1)[C@]13CCCCC1C(C2)N(C)CC3 (stereo not given in full),-8.52%
4,COC(=O)C1=C(c2ccccc2)C[C@@H]2CC[C@H]1N2C(=O)N1CCCCC1,-6.19%
5,COP(=O)(NS(=O)(=O)c1ccccc1)OC,-0.79%
6,CC1(C)Cc2c(C#N)c(N3CCNCC3)nc(-c3ccco3)c2CS1,25.7%
7,CC(=CCOc1ccc2ccc(=O)oc2c1)C1=CC(=O)C(C)(C)O1,48.3% (active)
8,CCCCCn1c(=O)c(C(=O)NCc2ccccn2)c(O)c2ccccc21,4.17%
9,COC(=O)CN1C(=O)C2(C(C(=O)OC)=C(N)Oc3ccccc32)C2=C1CC(C)(C)CC2=O (stereo not given),0.61%
10,CCN1c2nc3c(C)cccn3c(=O)c2CC2(C(=O)N(C)C(=O)N(C)C2=O)C1C (stereo not given),41.1% (active)
11,c1ccc2sc(N3CCNCC3)nc2c1,1.66%
12,O=c1[nH]c(=O)n(CCc2ccc(F)cc2)c(O)c1/C=N/N1CCCCC1,-6.7%
13,O=C(c1cc(S(=O)(=O)N2CCOCC2)ccc1F)N1CCC2(CC1)OCCO2,4.52%
14,CN1C2C=C(N(C(=O)c3ccc(Cl)cc3)c3ccccc3)CC1CC2 (stereo not given),0.6%
15,CCC(C)n1c(O)c(/C=N/Nc2nc3c(c(=O)n(C)c(=O)n3C)n2C)c(=O)[nH]c1=S (stereo not given),40.5% (active)
16,CCCCC(=O)N/N=C/c1c(O)n(CCC2=CCCCC2)c(=O)[nH]c1=O,52.9% (active)
17,O=C(CCC(=O)N1C[C@H]2C[C@@H](C1)c1cccc(=O)n1C2)NCc1ccccc1C(F)(F)F,-4.64%
18,CC(c1ccccc1)(c1ccccc1)c1ccncc1,-5.54%
19,CCN1C(=O)NC(=O)C2(CCCC2)C1=O,1.81%
20,CCCCC(=O)N/N=C/c1c(O)n(CC)c(=S)n(CC)c1=O,-37%
